The target of assay [1] is Bile acid receptor (Homo sapiens) (UniProt Q96RI1). The assay can be described thus: ATG_IR1_CIS: Attagene CIS-FACTORIAL HepG2 Assay for human Nuclear Receptor Subfamily 1 Group H Member 4 (NR1H4), IR1 submotif (AID 2282946). To be noted: IR1 reporter transcription, actives raise or lower the signal. Put shortly:
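HepG2 cells transiently transfected with multiplexed cis-element reporter units read endogenous transcription factor activity. After 24 h compound exposure, reporter mRNA was quantified by RT-PCR, fluorescent labelling, HpaI digestion and capillary electrophoresis; bidirectional fitting versus DMSO baseline.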

The nature of assay [2]: ATG_GRE_CIS: Attagene CIS-FACTORIAL HepG2 Assay for human Glucocorticoid Response Elements (GRE) (AID 2282947). To be noted: HepG2 GRE cis-reporter, Attagene multiplex mRNA; actives raise or lower the signal. Put shortly: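 Reporter transcripts read by RT-PCR with capillary electrophoresis fluorescence after a 24 h chemical exposure of HepG2 cells transiently transfected with multiple cis-element reporter units. Gain or loss fitted against DMSO.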

Assay [3] can be described thus: ATG_ISRE_CIS: Attagene CIS-FACTORIAL HepG2 Assay for human Interferon Regulatory Factor 1 (IRF1) binding to an Interferon-Stimulated Response Element (ISRE) (AID 2282948). To be noted: HepG2 ISRE cis-reporter (Attagene), mRNA transcription readout; actives raise or lower the signal. Put shortly: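 Multiplexed mRNA reporter readout in human liver HepG2 cells: cis-element-driven reporters transfected, compound added for 24 h, transcripts amplified, fluorescently labelled and sized by capillary electrophoresis; curve fitting bidirectional against DMSO.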

Assay [4] can be described thus: ATG_M_06_CIS: Attagene CIS-FACTORIAL HepG2 Assay for M06 Transcription Factor (Internal Marker) (AID 2282950). To be noted: HepG2 Attagene CIS-FACTORIAL M06 internal marker reporter; actives raise or lower the signal. In outline: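 HepG2 cells transiently transfected with cis-regulated multiple reporter transcription units were exposed to chemical for 24 h; reporter mRNA was quantified by RT-PCR, 6-FAM primer labelling, HpaI digestion and capillary electrophoresis, fitted bidirectionally against DMSO.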

Assay [5] deals with Hypoxia-inducible factor 1-alpha (Homo sapiens) (UniProt Q16665). The assay can be described thus: ATG_HIF1a_CIS: Attagene CIS-FACTORIAL HepG2 Assay for human Hypoxia Inducible Factor 1 (HIF1A) (AID 2282951). To be noted: HepG2 Attagene cis-factorial HIF1a reporter transcription; actives raise or lower the signal. Put shortly: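 Transient MRTU transfection of human HepG2 liver cells, 24 h compound treatment, then total RNA isolation, oligo(dT) reverse transcription, PCR amplification, fluorescent labelling and capillary electrophoresis of reporter fragments. Gain or loss relative to DMSO.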

The target of assay [6] is Hepatocyte nuclear factor 6 (Homo sapiens) (UniProt Q9UBC0). The assay can be described thus: ATG_HNF6_CIS: Attagene CIS-FACTORIAL HepG2 Assay for human Hepatocyte Nuclear Factor 6 (HNF6) (AID 2282952). To be noted: HepG2 Attagene cis-factorial HNF6 reporter transcription; actives raise or lower the signal. Put shortly:
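Using cis-element reporters in HepG2 liver cells, the assay tracks endogenous factor-driven transcription 24 h post-dosing. Signal comes from 6-FAM-labelled, HpaI-digested RT-PCR fragments, with gain or loss scored against DMSO.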

The target in assay [7] is Heat shock factor protein 1 (Homo sapiens) (UniProt Q00613). Nature of the assay: ATG_HSE_CIS: Attagene CIS-FACTORIAL HepG2 Assay for human Heat Shock Transcription Factor 1 (HSE) (AID 2282953). To be noted: HepG2 HSE cis-reporter, Attagene RNA transcription; actives raise or lower the signal. Put shortly:
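HepG2 cells transiently transfected with multiple reporter transcription units under cis-regulatory promoter control, measuring endogenous transcription factor activity. After 24 h chemical exposure, reporter mRNA quantified by RT-PCR, fluorescent labelling, HpaI digestion and capillary electrophoresis; bidirectional fit versus DMSO.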

The nature of assay [8]: ATG_MRE_CIS: Attagene CIS-FACTORIAL HepG2 Assay for human Metal Responsive Element (MRE) (AID 2282954). To be noted: HepG2 MRE cis-reporter transcription, Attagene multiplex; actives raise or lower the signal. In outline: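 Endogenous MRE-dependent transcription read as reporter mRNA in transiently transfected human HepG2 cells at 24 h. RNA reverse-transcribed, PCR-amplified, labelled and resolved by capillary electrophoresis; gain or loss relative to DMSO.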

Assay [9] is described as follows: ATG_PBREM_CIS: Attagene CIS-FACTORIAL HepG2 Assay for human Phenobarbital-responsive Enhancer Module (PBREM) (AID 2282955). To be noted: HepG2 PBREM cis-reporter, Attagene multiplexed transcription; actives raise or lower the signal. Put shortly:
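Endogenous transcription factors in human liver HepG2 cells drive a PBREM cis-element reporter, whose transcript level after 24 h treatment is quantified by RT-PCR with capillary electrophoresis; activity fitted in both directions against DMSO.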

Assay [10] deals with Paired box protein Pax-6 (Homo sapiens) (UniProt P26367). Nature of the assay: ATG_Pax6_CIS: Attagene CIS-FACTORIAL HepG2 Assay for human Paired Box 6 (PAX6) (AID 2282956). To be noted: HepG2 CIS-FACTORIAL PAX6 reporter transcription, RNA readout; actives raise or lower the signal. In outline: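 Fluorescent RT-PCR products separated by capillary electrophoresis report PAX6-linked promoter mRNA in HepG2 cells 24 h post-dose. Curves fitted bidirectionally, DMSO as negative control.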

Assay [11] can be described thus: ATG_PXRE_CIS: Attagene CIS-FACTORIAL HepG2 Assay for human Pregnane X Receptor Element (PXRE) (AID 2282957). To be noted: HepG2 Attagene CIS-FACTORIAL PXRE reporter, mRNA; actives raise or lower the signal. In outline:
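Using HepG2 transfected with multiple reporter transcription units, endogenous factor-driven transcription was scored as reporter mRNA after 24 h exposure.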

Assay [12] in a line: ATG_PPRE_CIS: Attagene CIS-FACTORIAL HepG2 Assay for human Peroxisome Proliferator-activated Response Element (PPRE) (AID 2282958). To be noted: HepG2 PPRE cis-element reporter, Attagene transcription factor profiling; actives raise or lower the signal. In outline: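 HepG2, transient MRTU transfection (cis promoter elements, endogenous TFs). 24 h dosing. RNA → oligo(dT) RT → PCR → 6-FAM primer extension → HpaI digest → CE. Bidirectional fit vs DMSO.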

A short description of assay [13]: ATG_RORE_CIS: Attagene CIS-FACTORIAL HepG2 Assay for human RAR-related Orphan Receptor Element (RORE) (AID 2282959). To be noted: HepG2 Attagene cis-factorial RORE reporter, mRNA; actives raise or lower the signal. In outline: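 Transient MRTU transfection of human HepG2 liver cells (FuGene 6); 24 h compound exposure; TriZol RNA, oligo(dT) RT, PCR, FAM labeling, HpaI cut, CE fragment analysis. DMSO = negative control/baseline.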

Assay [14] is described as follows: ATG_Sox_CIS: Attagene CIS-FACTORIAL HepG2 Assay for human SRY-box transcription factor (SOX) (AID 2282960). To be noted: HepG2 Attagene cis-factorial SOX reporter, mRNA; actives raise or lower the signal. Put shortly:
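Endogenous factor activity in human liver HepG2 cells carrying transfected cis-regulated reporter units. RNA taken 24 h post-dose, reverse-transcribed, PCR-amplified and sized by capillary electrophoresis. Gain or loss of signal fitted relative to DMSO.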

The target in assay [15] is Transcription factor Sp1 (Homo sapiens) (UniProt P08047). Nature of the assay: ATG_Sp1_CIS: Attagene CIS-FACTORIAL HepG2 Assay for human Specificity Protein 1 (Sp1) (AID 2282961). To be noted: HepG2 Sp1 cis-reporter transcription, actives raise or lower the signal. Put shortly: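 Transient MRTU-transfected HepG2, 24 h compound exposure. Total RNA → oligo(dT) RT → PCR of reporter → 6-FAM primer extension → HpaI digest → CE. Endpoint fitted both directions vs DMSO.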

The nature of assay [16]: ATG_SREBP_CIS: Attagene CIS-FACTORIAL HepG2 Assay for human Sterol Regulatory Element Binding (SREBP) (AID 2282962). To be noted: HepG2 Attagene cis-factorial SREBP reporter, mRNA; actives raise or lower the signal. In outline: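 Endogenous factor activity is measured in HepG2 through multiplexed reporter units under cis-element control. Following a 24 h incubation, reporter transcripts are reverse-transcribed, PCR-amplified and sized by capillary electrophoresis; activity is fitted in both directions relative to DMSO.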

In assay [17] the target is Signal transducer and activator of transcription 3 (Homo sapiens) (UniProt P40763). The assay can be described thus: ATG_STAT3_CIS: Attagene CIS-FACTORIAL HepG2 Assay for human Signal Transducer and Activator of Transcription 3 (STAT3) (AID 2282963). To be noted: HepG2, Attagene cis-factorial STAT3 reporter transcription; actives raise or lower the signal. In outline: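 Readout is reporter transcript quantified by RT-PCR and capillary electrophoresis, with 6-FAM primer extension and HpaI digestion. Total RNA is taken 24 h after dosing transiently transfected HepG2 carrying cis-regulated reporter units. Bidirectional fit against DMSO.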

Assay [18] in a line: ATG_TA_CIS: Attagene CIS-FACTORIAL HepG2 Assay for human TA Basal Promoter (AID 2282964). To be noted: HepG2 Attagene CIS-factorial TA basal promoter reporter; actives raise or lower the signal. In outline:
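HepG2 cells transiently transfected with multiplexed cis-promoter reporter units, dosed 24 h. Reporter mRNA measured by RT-PCR, 6-FAM labelling, HpaI digestion and capillary electrophoresis; bidirectional fit versus DMSO baseline, serving as background control.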

Assay [19] can be described thus: ATG_TCF_b_cat_CIS: Attagene CIS-FACTORIAL HepG2 Assay for human T-Cell-Factor with beta-catenin (TCF/b-cat) (AID 2282965). To be noted: HepG2 TCF/beta-catenin cis-reporter transcription, actives raise or lower the signal. Put shortly:
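Endogenous transcription factor activity is captured through cis-promoter reporter constructs transiently introduced into human HepG2 liver cells. Induced reporter mRNA is measured after 24 h and fitted bidirectionally relative to DMSO.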

Assay [20] is described as follows: ATG_M_32_CIS: Attagene CIS-FACTORIAL HepG2 Assay for M32 Transcription Factor (Internal Marker) (AID 2282949).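 Also: background control marker of the multiplexed CIS panel rather than a real target.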 To be noted: HepG2 Attagene cis-factorial M32 reporter, mRNA; actives raise or lower the signal. Put shortly:
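HepG2 human liver cells transiently transfected with cis-promoter-driven multiple reporter transcription units, dosed 24 h. Reporter mRNA quantified by RT-PCR, FAM-labelled primer extension, HpaI digest and capillary electrophoresis; bidirectional fit versus DMSO baseline.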

SMILES strings stand for the structures. Active and inactive are the calls of the source. The calls were made as follows: active = hit-call score of the fitted dose curve at least 0.9, where 1 is the maximum; inactive = score below 0.9.

As usually defined, the AC50 is the concentration giving half of the maximal activity seen.

Hypoxia-inducible factor 1-alpha (Homo sapiens), sequence (Q16665 whole entry, looked up, the tested form may be a part): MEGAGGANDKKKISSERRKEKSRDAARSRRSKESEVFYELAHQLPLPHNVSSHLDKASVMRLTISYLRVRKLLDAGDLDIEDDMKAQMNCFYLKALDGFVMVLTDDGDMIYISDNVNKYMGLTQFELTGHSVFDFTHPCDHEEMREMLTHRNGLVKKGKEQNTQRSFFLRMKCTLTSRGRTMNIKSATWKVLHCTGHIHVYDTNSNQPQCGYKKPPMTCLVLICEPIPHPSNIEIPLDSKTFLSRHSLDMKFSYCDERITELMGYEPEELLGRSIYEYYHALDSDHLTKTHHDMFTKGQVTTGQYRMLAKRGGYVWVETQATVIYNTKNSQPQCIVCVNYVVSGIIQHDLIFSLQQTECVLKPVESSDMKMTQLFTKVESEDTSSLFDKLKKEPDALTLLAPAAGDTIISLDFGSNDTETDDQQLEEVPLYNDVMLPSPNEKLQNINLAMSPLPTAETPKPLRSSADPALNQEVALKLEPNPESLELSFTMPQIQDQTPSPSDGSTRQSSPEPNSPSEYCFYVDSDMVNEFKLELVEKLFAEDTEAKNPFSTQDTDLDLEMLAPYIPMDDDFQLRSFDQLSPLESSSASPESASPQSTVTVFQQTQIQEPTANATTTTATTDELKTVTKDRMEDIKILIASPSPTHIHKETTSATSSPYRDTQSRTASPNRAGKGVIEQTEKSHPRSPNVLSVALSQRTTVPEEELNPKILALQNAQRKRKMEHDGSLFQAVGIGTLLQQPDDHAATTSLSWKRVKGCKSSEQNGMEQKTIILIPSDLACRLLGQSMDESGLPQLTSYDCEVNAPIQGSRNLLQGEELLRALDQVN
Hepatocyte nuclear factor 6 (Homo sapiens), sequence (Q9UBC0 whole entry, looked up, the tested form may be a part): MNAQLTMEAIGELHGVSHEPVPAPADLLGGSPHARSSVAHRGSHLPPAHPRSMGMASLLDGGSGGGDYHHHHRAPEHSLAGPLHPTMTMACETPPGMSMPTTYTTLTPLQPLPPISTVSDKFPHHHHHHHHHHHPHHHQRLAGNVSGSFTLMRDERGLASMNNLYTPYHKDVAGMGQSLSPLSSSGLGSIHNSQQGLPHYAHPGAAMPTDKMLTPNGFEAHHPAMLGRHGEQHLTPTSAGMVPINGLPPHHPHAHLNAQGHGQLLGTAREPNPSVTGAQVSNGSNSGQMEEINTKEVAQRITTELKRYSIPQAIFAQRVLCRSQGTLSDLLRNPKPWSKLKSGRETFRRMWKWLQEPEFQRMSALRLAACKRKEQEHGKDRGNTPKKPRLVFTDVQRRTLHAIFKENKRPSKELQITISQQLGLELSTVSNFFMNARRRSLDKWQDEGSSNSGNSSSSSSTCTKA
Signal transducer and activator of transcription 3 (Homo sapiens), sequence (P40763 whole entry, looked up): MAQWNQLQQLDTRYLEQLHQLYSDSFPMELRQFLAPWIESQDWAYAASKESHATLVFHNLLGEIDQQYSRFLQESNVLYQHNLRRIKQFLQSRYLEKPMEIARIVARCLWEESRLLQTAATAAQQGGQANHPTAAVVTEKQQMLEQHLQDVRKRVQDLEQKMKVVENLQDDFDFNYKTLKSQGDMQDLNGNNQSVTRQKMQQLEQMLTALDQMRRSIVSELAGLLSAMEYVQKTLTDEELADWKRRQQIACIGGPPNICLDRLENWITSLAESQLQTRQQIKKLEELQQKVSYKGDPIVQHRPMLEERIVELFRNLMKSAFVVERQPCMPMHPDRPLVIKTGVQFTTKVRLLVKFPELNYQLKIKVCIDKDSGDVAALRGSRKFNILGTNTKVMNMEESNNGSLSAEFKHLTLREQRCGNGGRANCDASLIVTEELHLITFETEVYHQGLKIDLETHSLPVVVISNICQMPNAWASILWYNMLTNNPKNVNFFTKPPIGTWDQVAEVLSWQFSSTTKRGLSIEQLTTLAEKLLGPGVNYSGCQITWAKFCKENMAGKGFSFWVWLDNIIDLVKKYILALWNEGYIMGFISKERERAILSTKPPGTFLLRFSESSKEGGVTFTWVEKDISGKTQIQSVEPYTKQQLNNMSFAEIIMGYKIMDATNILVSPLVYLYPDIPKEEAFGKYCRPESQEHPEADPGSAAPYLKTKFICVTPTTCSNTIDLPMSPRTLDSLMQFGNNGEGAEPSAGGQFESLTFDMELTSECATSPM
Paired box protein Pax-6 (Homo sapiens), sequence (P26367 whole entry, looked up): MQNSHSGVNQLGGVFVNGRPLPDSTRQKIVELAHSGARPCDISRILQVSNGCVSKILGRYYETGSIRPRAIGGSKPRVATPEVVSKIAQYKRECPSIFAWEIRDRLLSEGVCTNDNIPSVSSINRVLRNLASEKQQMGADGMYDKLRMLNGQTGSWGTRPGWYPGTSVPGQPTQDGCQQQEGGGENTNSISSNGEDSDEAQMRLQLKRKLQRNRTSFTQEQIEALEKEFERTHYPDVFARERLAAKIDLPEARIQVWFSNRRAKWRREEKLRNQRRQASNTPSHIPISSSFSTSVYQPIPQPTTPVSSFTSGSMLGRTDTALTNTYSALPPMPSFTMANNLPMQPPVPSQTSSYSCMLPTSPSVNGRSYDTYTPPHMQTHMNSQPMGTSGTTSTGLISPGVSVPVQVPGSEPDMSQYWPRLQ
Transcription factor Sp1 (Homo sapiens), sequence (P08047 whole entry, looked up): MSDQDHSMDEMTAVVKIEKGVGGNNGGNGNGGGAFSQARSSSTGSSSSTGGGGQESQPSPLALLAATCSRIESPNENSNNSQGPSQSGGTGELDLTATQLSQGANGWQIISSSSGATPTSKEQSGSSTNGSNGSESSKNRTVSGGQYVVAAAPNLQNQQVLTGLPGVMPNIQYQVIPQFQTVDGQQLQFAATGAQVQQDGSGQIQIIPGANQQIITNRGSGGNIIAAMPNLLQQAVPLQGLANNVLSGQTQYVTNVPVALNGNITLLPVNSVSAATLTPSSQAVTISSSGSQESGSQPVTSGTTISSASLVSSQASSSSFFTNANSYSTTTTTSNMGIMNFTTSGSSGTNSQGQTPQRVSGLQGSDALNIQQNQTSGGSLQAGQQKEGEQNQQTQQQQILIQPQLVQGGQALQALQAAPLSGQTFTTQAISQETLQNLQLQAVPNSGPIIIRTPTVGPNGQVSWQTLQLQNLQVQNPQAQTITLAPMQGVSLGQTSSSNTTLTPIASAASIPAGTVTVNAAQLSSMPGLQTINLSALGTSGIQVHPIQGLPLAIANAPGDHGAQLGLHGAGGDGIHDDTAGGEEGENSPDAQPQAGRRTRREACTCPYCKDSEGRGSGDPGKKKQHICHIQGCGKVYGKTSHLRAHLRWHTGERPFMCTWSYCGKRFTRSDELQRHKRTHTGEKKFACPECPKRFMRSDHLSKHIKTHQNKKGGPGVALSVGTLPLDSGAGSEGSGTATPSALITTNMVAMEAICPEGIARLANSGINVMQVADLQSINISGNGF
Heat shock factor protein 1 (Homo sapiens), sequence (Q00613 whole entry, looked up): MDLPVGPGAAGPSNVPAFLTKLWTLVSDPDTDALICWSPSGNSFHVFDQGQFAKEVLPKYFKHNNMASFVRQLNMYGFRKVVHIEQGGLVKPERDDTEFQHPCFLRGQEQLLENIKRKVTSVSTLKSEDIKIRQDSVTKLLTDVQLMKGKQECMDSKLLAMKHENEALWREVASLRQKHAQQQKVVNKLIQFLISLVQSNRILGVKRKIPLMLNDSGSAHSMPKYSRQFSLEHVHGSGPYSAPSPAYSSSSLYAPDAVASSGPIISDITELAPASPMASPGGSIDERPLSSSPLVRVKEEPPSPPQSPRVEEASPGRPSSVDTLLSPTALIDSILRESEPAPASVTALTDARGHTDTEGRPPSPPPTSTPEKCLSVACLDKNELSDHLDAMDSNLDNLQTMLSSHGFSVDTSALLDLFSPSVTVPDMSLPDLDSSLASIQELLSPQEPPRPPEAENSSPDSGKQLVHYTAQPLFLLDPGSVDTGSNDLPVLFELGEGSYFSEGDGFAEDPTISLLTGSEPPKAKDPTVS
Bile acid receptor (Homo sapiens), sequence (Q96RI1 whole entry, looked up): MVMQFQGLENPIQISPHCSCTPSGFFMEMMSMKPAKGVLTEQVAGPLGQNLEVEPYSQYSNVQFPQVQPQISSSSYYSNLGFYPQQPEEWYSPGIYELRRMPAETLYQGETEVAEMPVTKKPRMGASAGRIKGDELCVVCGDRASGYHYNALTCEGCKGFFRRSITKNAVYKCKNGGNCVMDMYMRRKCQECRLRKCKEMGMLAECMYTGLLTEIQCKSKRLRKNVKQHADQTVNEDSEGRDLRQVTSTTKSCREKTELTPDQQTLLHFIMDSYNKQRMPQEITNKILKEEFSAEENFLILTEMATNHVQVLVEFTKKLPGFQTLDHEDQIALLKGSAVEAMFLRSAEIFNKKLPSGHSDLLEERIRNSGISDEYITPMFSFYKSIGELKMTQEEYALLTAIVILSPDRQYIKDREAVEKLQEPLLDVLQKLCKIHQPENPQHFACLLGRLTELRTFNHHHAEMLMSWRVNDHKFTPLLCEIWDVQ

As to `CC(=O)c1ccc(-c2ccccc2)cc1`, the molecule was classed as inactive in assay [1], in assay [2], in assay [3], in assay [4], in assay [5] and in assay [6]. The call in [7], in [8], in assay [9], in [10], in [12] and in assay [13] was inactive. Also, the call in assay [14], in [15], in [16], in assay [17], in assay [18] and in [19] was inactive. Moreover, the AC50 in assay [11] is 27.2 µM (active).

Turning to `CC1(C)CN=C(NN=C(/C=C/c2ccc(C(F)(F)F)cc2)/C=C/c2ccc(C(F)(F)F)cc2)NC1`, the AC50 in assay [1] is 6.99 µM (active); in [3] it was 18.4 µM (active); in [6], 17.3 µM (active); in [7], 18 µM (active); in assay [8] it was 6.34 µM (active); in assay [11] it was 4.77 µM (active). The AC50 in assay [12] is 3.92 µM (active); in [14], 15.4 µM (active); in assay [15], 16.6 µM (active); in assay [16], 19.7 µM (active); in assay [17], 20.2 µM (active); in assay [18], 3.76 µM (active). Besides, the AC50 in [19] is 19.4 µM (active). Also, the call in [2], in assay [4], in assay [5], in assay [9] and in assay [10] was inactive.

On to `O=S(=O)(c1ccc(O)cc1)c1ccc(O)cc1`, for which the result in assay [1], in assay [2], in assay [3], in [4], in assay [5] and in [6] was inactive. The molecule was called inactive in [7], in assay [8], in assay [9], in assay [10], in [12] and in assay [14]. Further, the molecule was classed as inactive in assay [15], in [16], in [17], in assay [18] and in assay [19]. The AC50 in [11] was 35.9 µM (active).

Regarding `CCCCc1ccccc1`, the outcome in [1], in [2], in assay [3], in assay [20], in assay [4] and in assay [6] was inactive. Moreover, the result in [8], in assay [9], in [10], in [11], in assay [12] and in assay [13] was inactive. The call in assay [14], in [15], in assay [17], in [18] and in [19] was inactive. For the same molecule, the half-maximal activity concentration (AC50) in assay [5] was 59.2 µM (active).

In the case of `CCCCC(CC)COC(=O)c1c(Br)c(Br)c(Br)c(Br)c1C(=O)OCC(CC)CCCC` (stereo unspecified), the outcome in assay [1], in [2], in [3], in assay [4], in [5] and in assay [6] was inactive. Moreover, the molecule was called inactive in [7], in assay [8], in [9], in assay [10], in assay [12] and in [14]. Besides, the molecule was called inactive in [15], in assay [16], in assay [17], in [18] and in assay [19]. The AC50 in assay [11] was 19.9 µM (active).
